Each structure is given as a SMILES string. Screen size: about 330,000 compounds; about 4,200 (1.3%) were called active. Entries that show only a call come without a potency. Not shown: some 6% with an inconclusive outcome. Calls follow the shape of the dose curve; as a rule, active = well fitted activation curve with a large enough effect; inconclusive = small, poorly fitted or top-dose-only effect; inactive = no such curve, though single readings can be large or run the other way. This excerpt belongs to a sample that is enriched for actives.
Potency is read from the fitted curve at half-maximal effect.

The experiment can be described thus: qHTS screen for small molecules that induce genotoxicity in human embryonic kidney (HEK293T) cells expressing luciferase-tagged ELG1. Also: nearly all actives have a fitted effect of over 60% in size. As to conditions: HEK293T ELG1-luciferase reporter, luminescence, 16 h; series mostly up to 46 µM. Summed up:
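Genotoxicity was scored as increased ELG1-luciferase reporter signal, measured by ONE-Glo luminescence (30 min, room temperature). Compound or vehicle exposure of the HEK293T reporter cells lasted 16 hr at 37°C.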
Regarding `C=CC[C@@H](CC(=O)N[C@H](CO)Cc1ccccc1)C(=O)N[C@H](C)COC(=O)[C@@H](CC=C)Cc1ccc(F)cc1`, the Potency result is “inactive”.
Still for that read-out and setting: next, `C[C@H](CO)N1C[C@H](C)[C@@H](CN(C)S(=O)(=O)c2ccc(F)cc2)Oc2c(NC(=O)Nc3ccccc3)cccc2C1=O`: “inactive”; `Cc1nn(C(=O)c2ccoc2C)c(N)c1-c1ccccc1`: 13 µM (active).
Same read-out and setting: the value for `CCc1ccc(-c2cc(C(=O)NCc3ccco3)c3ccccc3n2)s1` was “inactive”.
As to `C=C(C)CSc1nnc(-c2ccc(C)cc2)n1N`, the Potency is 10 µM (active).
Regarding `Cc1cc(C)cc(NS(=O)(=O)c2ccc(F)cc2)c1`, the Potency result is “inactive”.
As for `O=C(Nc1cccc(S(=O)(=O)N2CCCCC2)c1)c1cncc(Br)c1`, the Potency entry is “inactive”.
The same measure, in the same setting: the value for `Cc1cc(Cl)c(S(=O)(=O)NCC2CCCO2)cc1OCC(N)=O` (centres undefined) was “inactive”; that for `COc1ccc(/C=N/Nc2nc3ccccc3o2)cc1OC` was 2.59 µM (active).
On the same count and under the same terms, the value for `Cc1noc(NS(=O)(=O)c2ccc(N/C=C/C(=O)c3ccccc3)cc2)c1C` was “inactive”.
The same measure, in the same setting: next, `COc1ccccc1OCCCC(=O)Nc1ccc2c(c1)OCCO2`: “inactive”; `COc1cc(/C=N/O)ccc1OCc1ccc([N+](=O)[O-])cc1`: 9.2 µM (active); `COc1ccccc1N=Cc1c(O)c2ccccc2oc1=O`: “inactive”.
On to `COC(=O)c1ccc(CSc2nc3cc(Cl)ccc3o2)cc1`, for which the Potency result is “inactive”.
On the same count and under the same terms, next, `O=C(Oc1ccc(Br)cc1)c1cccnc1`: “inactive”; `Cc1cc(N)n2nc(-c3ccc(C(C)(C)C)cc3)cc2n1`: 0.411 µM (active); `CCN(C[C@H]1N[C@@](CC)(C(=O)OC)[C@H]2C(=O)N(C)C(=O)[C@@H]12)C(=O)Nc1ccc(F)cc1`: “inactive”.
The same measure, in the same setting: the value for `O=C(CCNC(=O)c1ccccc1)NN=Cc1ccc(Br)o1` was “inactive”.
Same read-out and setting: the value for `Cc1ccc(S(=O)(=O)Nc2ccc(F)c(S(=O)(=O)N3CCOCC3)c2)cc1` was “inactive”; that for `CN1CCN(c2ccc(NC(=O)c3ccccc3)cc2)CC1` was 10.3 µM (active).
As to `CCN(c1ccccc1)S(=O)(=O)c1cccc(C(=O)NCc2ccccc2CN2CCOCC2)c1`, the Potency entry was “inactive”.
On the same count and under the same terms, next, `O=C1CCC/C=C\C[C@@H](CC(=O)N(CCO)Cc2ccccc2)C(=O)NCCO1`: “inactive”; `COc1cc(OC)cc(-c2c(C#Cc3ccsc3)c3cc(-c4ccc(OC)cc4F)ccc3n2C)c1`: “inactive”.
Same read-out and setting: the value for `CCCc1cc(C(=O)Nc2ccc(Cl)cn2)cs1` was 2.31 µM (active); that for `CCCc1cc(=O)[nH]c(SCC(=O)Nc2ccc(C(=O)Nc3ccccc3OC)cc2)n1` was “inactive”.
In the case of `CC(NC(=O)COC(=O)Cn1cc(C(F)(F)F)ccc1=O)c1ccccc1` (centres undefined), the Potency entry is “inactive”.
On the same count and under the same terms, the value for `CC1O[C@@H](OC2C(O)C(C)O[C@H](OC(=O)[C@]34CCC(C)(C)C[C@H]3C3=CCC5[C@@]6(C)CC(O)C(O[C@@H]7OC(CO)C(O)[C@@H](O)[C@@H]7O)[C@@](C)(C(=O)O)C6CC[C@@]5(C)[C@]3(CO)CC4)C2O[C@H]2OC(C)[C@@H](O[C@@H]3OCC(O[C@@H]4OC(CO)C(O)[C@H](O)C4O)[C@@H](O)[C@@H]3O)[C@H](O)C2O)C(O)C(O)C1O` (some centres undefined) was “inactive”.
In the case of `COc1ccc2nc(NC(=O)[C@@H]3CCCN3C(=O)c3cccs3)sc2c1`, the Potency result was “inactive”.
On the same count and under the same terms, next, `CN1C/C(=C/c2cccs2)C(=O)/C(=C\c2cccs2)C1`: “inactive”; `Cc1ccccc1Nc1nc(N)nc(CN2CCN(c3ccccn3)CC2)n1`: “inactive”.
On the same count and under the same terms, the value for `COCCN(CCOC)S(=O)(=O)NC[C@H]1O[C@@H](n2cnc3c(N)ncnc32)[C@H](O)[C@@H]1O` was “inactive”; that for `CCn1nc(C(=O)NNS(=O)(=O)c2cc(/C=C/C(=O)O)cc(OC)c2OC)c2ccccc2c1=O` was “inactive”.
Still for that read-out and setting: next, `Cc1nc2cc(-c3ccc(F)cc3)nn2c(N2CCOCC2)c1C`: “inactive”.
In the case of `Cc1ccc2nc(-c3ccc(NC(=O)CN(C)S(=O)(=O)c4ccccc4)cc3)sc2c1`, the Potency is 5.8 µM (active).
On the same count and under the same terms, the value for `Cc1ccc(C)c(N2CCN(C(=O)CCc3nc(-c4cccc(C(F)(F)F)c4)no3)CC2)c1` was “inactive”; that for `COc1ccc(C2=NN(c3nc4ccccc4s3)C(=O)C2)cc1` was “inactive”.
In the case of `COc1ccc(NC(=O)CCN2CCCC2)c(OC)c1`, the Potency entry is “inactive”.
On the same count and under the same terms, next, `O=C(Nc1cccc(S(=O)(=O)N2CCCC2)c1)c1cncc(Br)c1`: “inactive”; `Cc1ccc(C(=O)Nc2ccc(NC(=O)c3cccs3)cc2)c(C)c1`: “inactive”; `CCN(C(=O)COC(=O)c1ccccc1O)c1cccc2ccccc12`: “inactive”.
On the same count and under the same terms, the value for `O=C(OCC(=O)N1CCN(C(=O)c2ccco2)CC1)c1c(Cl)cccc1Cl` was “inactive”.
For `COc1ccc(NC(=O)CCCC2CCCCC2)c(OC)c1`, the Potency was 18.3 µM (active).
The same measure, in the same setting: the value for `COc1ccccc1-c1sc2ccccc2c1C#CC1(O)CCCCC1` was “inactive”.
As for `COc1ccc(C(CC(=O)c2ccccc2)S(=O)(=O)c2ccccc2)cc1` (centres undefined), the Potency was 18.4 µM (active).
The same measure, in the same setting: the value for `O=C(Nc1ccc(N2CCOCC2)cc1)c1cccc(S(=O)(=O)N2CCOCC2)c1` was “inactive”; that for `O=C(COC(=O)c1cc(S(=O)(=O)N2CCOCC2)ccc1F)NC1CC1` was “inactive”; that for `CCOC(=O)[C@@H]1[C@H]2COc3ccc(Br)cc3[C@H]2N2C(=O)N(c3ccc(C)cc3)C(=O)[C@@]12C` was “inactive”.
The same measure, in the same setting: the value for `CC(=O)Nc1ccc(Nc2c3ccccc3nc3ccccc23)cc1` was 13 µM (active).
Still for that read-out and setting: the value for `O=C(N[C@H]1C/C=C\C(c2cccc(F)c2)N(Cc2ccccc2)C(=O)C1)OCC1c2ccccc2-c2ccccc21` (some centres undefined) was “inactive”.
`COc1ccc(S(=O)(=O)N(C)C[C@@H]2Oc3ccc(NC(=O)Nc4c(C)noc4C)cc3C(=O)N([C@H](C)CO)C[C@@H]2C)cc1`: the Potency entry was “inactive”.
Same read-out and setting: the value for `CCC(C)N(C)C1CCN(C(=S)Nc2ccc(OC)cc2)CC1` (centres undefined) was “inactive”.
Still for that read-out and setting: the value for `C=CCNC(=O)c1ccccc1SCc1c(C)noc1C` was “inactive”; that for `CCOC(=O)CSc1nnc(-c2ccc([N+](=O)[O-])cc2)o1` was “inactive”; that for `COc1ccccc1NC(=O)c1ccc(C)s1` was 11.6 µM (active).
The same measure, in the same setting: next, `Cc1cc(NC(=O)CN2C(=O)NC(CC(C)C)C2=O)no1` (centres undefined): “inactive”; `O=C(CCNC(=O)c1ccccc1Cl)NN=Cc1ccco1`: “inactive”.
As for `COc1ccc2c(CC(=O)NNC(=O)c3ccccc3F)coc2c1`, the Potency result was “inactive”.
The same measure, in the same setting: the value for `COc1ccc2nc3n(c(=O)c2c1)-c1ccc(Cl)cc1C(=O)NC3Cc1ccccc1` (centres undefined) was “inactive”.
On the same count and under the same terms, the value for `O=C(COC(=O)c1cc[n+]([O-])cc1)Nc1ccc(Cl)c(C(F)(F)F)c1` was “inactive”; that for `Cc1ccc(S(=O)(=O)N2C[C@@H]3CCCC[C@@H]3[C@@H](C)[C@H]2c2cn(Cc3ccccc3)c3ccc(F)cc23)cc1` was “inactive”.
Still for that read-out and setting: the value for `CCCc1cc(=O)[nH]c(SCC(=O)Nc2ccc(S(=O)(=O)N3CCCC3)cc2)n1` was “inactive”.
As to `Cc1ccc(Nc2nc(N3CCOCC3)nc(N3CCOCC3)n2)cc1Cl`, the activity change, positive = activation was 0.349% [at 9.26 µM] (inactive).
As to `CCS(=O)(=O)n1nc(-c2ccccc2)nc1SCc1ccccc1`, the Potency was 10.3 µM (active).
Still for that read-out and setting: the value for `COc1cccc(CNC(C)C(=O)Nc2ccc(S(=O)(=O)N3CCCC3)cc2)c1` (centres undefined) was “inactive”.

Values taken from PubChem BioAssay AID504466 (National Center for Advancing Translational Sciences (NCATS), 2011).
